Shiga inhibitor: Shiga toxin inhibition | Vero cells, Shiga toxin protein synthesis inhibition reporter | inhibition, % at 38.7 µM | 290,000 tested, 9.2% active | AID 2315; in the data active = inhibition mostly above about 28%, no sharp cut-off; inactive = mostly below about 43%
Lassa entry inh: blocks Lassa virus binding to or entry into cells; Lassa virus pseudotype entry inhibition, cell reporter; Potency, µM (titrated, usually from 37.9 µM), actives largely listed as inhibitors; 300,000 tested, 1.2% active; AID 540256; calls by dose curve; tested in HEK293 cells; note: nearly all actives have a fitted effect of over 50% in size
Pf growth 96h: P. falciparum growth inhibition at 96 hours; P. falciparum luciferase reporter growth, 96 h; Potency, µM (titrated, usually from 28.7 µM), actives largely listed as inhibitors; 320,000 tested, 6.9% active
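Two parasite generations (96 h, 37 C, 5% CO2) of compound exposure in infected erythrocytes (0.05% parasitemia, 2% hematocrit). Luciferase-reporter P. falciparum; decreased luminescence indicates inhibited growth, aimed at apicoplast-acting delayed death.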
MARV entry inh: inhibitors of Marburg virus binding or cell entry. Marburg virus pseudotyped entry inhibition, cell reporter. Potency, µM (titrated, usually from 37.8 µM), usual class: inhibitors. 300,000 tested, 1.8% active; calls by dose curve; tested in HEK293 cells
Pf growth 48h: inhibits P. falciparum growth in the first generation, 48 h; P. falciparum luciferase growth in erythrocytes, 48 h; Potency, µM (series often up to 28.7 µM), actives largely listed as inhibitors; 310,000 tested, 5.9% active; AID 504832
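A one-generation exposure of luciferase-tagged malaria parasites in RPMI 1640/Albumax erythrocyte culture, 37 C and 5% CO2. Inhibition is inferred from decreased luminescence after adding detection reagent.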
Cycloheximide cs: affects cycloheximide protein synthesis inhibition readout, counter-screen; 300,000 tested, 12% active; cell reporter, cycloheximide protein synthesis inhibition counterscreen; max response, %; in the data active = max response mostly above about 13%, no sharp cut-off; inactive = mostly below about 14%; note: read at 38.3 µM for the half of the compounds with a filed dose
Large screens that a line does not name were inactive. A selection: hits, their analogues and other compounds. The true share with any hit is near 19%. Unless noted, calls come from the whole dose curve; as a rule, active = well fitted inhibition curve with a large enough effect; inconclusive = small, poorly fitted or top-dose-only effect, or another doubt; inactive = no such curve, though single readings can be large or run the other way.

CCN=C1S/C(=C\c2cc(OCC)c(O)cc2Br)C(=O)N1CC	Lassa entry inh inconclusive, Pf growth 96h 10µM, MARV entry inh inconclusive, Pf growth 48h 12µM
C=CCn1c(C(C)NC(=O)c2ccc(C)cc2)n[nH]c1=S (configuration not stated)	Lassa entry inh inconclusive
C=CCN1C(=O)/C(=C/c2ccc3c(c2)CCCN3CCC)C(=O)NC1=S	Cycloheximide cs 11
COc1ccc(/C=C/C(=O)c2ccc(O)cc2)cc1CN1CCOCC1	Lassa entry inh inconclusive, MARV entry inh inconclusive, Pf growth 48h inconclusive
CSc1ccccc1C(=O)N1CCN(c2ccc(F)cc2)CC1	none (no result: Pf growth 48h)
O=C(N/N=C\c1ccc(COc2ccc([N+](=O)[O-])cc2)o1)c1ccc(Cl)cc1	Lassa entry inh inconclusive, MARV entry inh inconclusive (no result: Pf growth 96h)
O=C1CCN(C(=O)c2cccs2)c2ccccc21	none
CC(C)CNC(=S)NC(=O)c1ccccc1Cl	Shiga inhibitor 43, Cycloheximide cs 40
CCC(C)N(C(=O)COc1ccc(Br)cc1C=O)C1CCS(=O)(=O)C1 (configuration not stated)	none (no result: Shiga inhibitor, Cycloheximide cs)
Cc1cccc(N(C(=O)Nc2ccc(Cl)cc2)C2=NCC(C)S2)n1 (configuration not stated)	Pf growth 96h inconclusive, Cycloheximide cs 20
CCCCCn1c(C)c2c(OCC)cccc(=O)c2c1C	Pf growth 48h inconclusive (no result: Lassa entry inh, MARV entry inh)
Cc1ccc2cc(CN(C(=O)c3ccncc3)C(C)C)c(=O)[nH]c2c1	Pf growth 96h 8.3µM, Pf growth 48h inconclusive
Cc1ccc(C(=O)c2cc([N+](=O)[O-])ccc2N2CCOCC2)cc1	Lassa entry inh inconclusive, MARV entry inh inconclusive
COc1ccc(CNC(=O)Cn2ccc(N)nc2=O)cc1	none (no result: Shiga inhibitor, Lassa entry inh, MARV entry inh, Cycloheximide cs)
CC1CCc2c(sc3nc(SCC(=O)O)n(-c4ccccc4)c(=O)c23)C1 (configuration not stated)	Pf growth 96h inconclusive (no result: Lassa entry inh, MARV entry inh)
CN(Cc1ccccc1)c1nc2c(c(=O)[nH]c(=O)n2C)n1Cc1ccccc1	Pf growth 48h inconclusive
O=C(NCc1nc(-c2ccc(C(F)(F)F)cc2)no1)Nc1ccc(F)cc1F	MARV entry inh inconclusive
Cc1ccc(CN2CC(=O)N3[C@H]4c5ccccc5OC[C@@H]4[C@H](c4ccccc4)[C@]3(C)C2=O)cc1	Pf growth 96h inconclusive, Pf growth 48h 9.28µM (no result: Shiga inhibitor, Lassa entry inh, MARV entry inh, Cycloheximide cs)
C[N+]1=C2CCCCCN2C(O)(c2ccccc2)C1 (configuration not stated)	Pf growth 96h 8.3µM
CCOc1ccc(N(CC(=O)NCCCOC)S(C)(=O)=O)cc1	none (no result: Pf growth 96h)
COc1ccc(Nc2nc(NC(C)(C)C)nc(N3CCOCC3)n2)c(OC)c1	MARV entry inh 13µM, Pf growth 48h inconclusive
COC(=O)c1ccc(/C=N/NC(=O)CNc2cccc(C)c2)cc1	Lassa entry inh inconclusive
COc1cc(C(CC(=O)N2CCCC2)c2c(OC)cc(OC)c3ccc(=O)oc23)cc(OC)c1OC (configuration not stated)	Pf growth 96h 13µM, Pf growth 48h 13µM (no result: Lassa entry inh, MARV entry inh)
O=C(Cc1ccc([N+](=O)[O-])cc1)Nc1ccc(Br)cn1	Pf growth 96h inconclusive, MARV entry inh inconclusive
COc1ccc(/C=C(\NC(=O)c2ccccc2)C(=O)N2CCN(C)CC2)cc1OC	Pf growth 96h inconclusive, MARV entry inh inconclusive, Pf growth 48h inconclusive (no result: Lassa entry inh)
COc1ccc(Cl)cc1C(=O)Nc1cccc(-c2ccc3nncn3n2)c1	none (no result: Lassa entry inh, MARV entry inh)
CCOC(=O)c1ccc(N2C(=O)C(CC(N)=O)N(CCc3ccc(OC)c(OC)c3)C2=S)cc1 (configuration not stated)	Pf growth 48h 15µM
Cc1cc(NCc2ccccn2)n2nc(C)c(-c3ccccc3)c2n1	Lassa entry inh inconclusive, Pf growth 96h 2.1µM, MARV entry inh 10µM, Pf growth 48h 1.7µM
COc1cc(C2C(C#N)=C(C)NC(C)=C2C#N)cc(OC)c1OC	Pf growth 96h 12µM, Pf growth 48h 9.3µM
CCNc1nc(N)nc(-c2cc(Cl)ccc2O)n1	Shiga inhibitor 56, Lassa entry inh inconclusive, MARV entry inh inconclusive, Cycloheximide cs 49
O=C(c1cccs1)N1CCN(S(=O)(=O)N2CCOCC2)CC1	none
Cc1ccccc1-c1nsc(SCC(=O)Nc2ccc3c(c2)OCO3)n1	MARV entry inh inconclusive, Pf growth 48h inconclusive, Cycloheximide cs 33
C#CCSc1nnc(-c2c[nH]c3ccccc23)n1C	Pf growth 48h inconclusive, Cycloheximide cs 18 (no result: Lassa entry inh, MARV entry inh)
CCN(CC)CCCn1c2c(c(SCC(=O)Nc3nc4ccccc4s3)nc1=O)CCC2	Lassa entry inh inconclusive, Pf growth 96h 13µM, MARV entry inh inconclusive, Pf growth 48h inconclusive (no result: Shiga inhibitor, Cycloheximide cs)
O=C(Cn1c(=O)n(Cc2ccco2)c(=O)c2ccccc21)Nc1cccc(F)c1	none (no result: Shiga inhibitor, Pf growth 96h, Pf growth 48h, Cycloheximide cs)
COc1ccccc1CN1C[C@@H]2C[C@@H](c3cccc(C)c3)N3CCC[C@@]23C1=O	Pf growth 96h 10µM, MARV entry inh inconclusive, Pf growth 48h inconclusive
C#CCOCCOCCOCCNc1nc(N2CCN(C(=O)C(Cc3cc4ccccc4[nH]3)n3cc(C(N)Cc4ccc(O)cc4)nn3)CC2)nc(N2CCN(C(=O)C(Cc3cc4ccccc4[nH]3)n3cc(C(N)Cc4ccc(O)cc4)nn3)CC2)n1 (configuration not stated)	Pf growth 96h inconclusive, Pf growth 48h 2.3µM (no result: Lassa entry inh, MARV entry inh)
C=CCCN(C(CC(C)C)C(=O)OC)S(=O)(=O)c1ccccc1Br (configuration not stated)	Pf growth 96h 12µM, Pf growth 48h inconclusive (no result: Lassa entry inh, MARV entry inh)
CC(C)(C)c1ccc(O)c(N=Cc2c(O)ccc3ccccc23)c1	Lassa entry inh inconclusive, Pf growth 96h inconclusive, MARV entry inh inconclusive, Pf growth 48h inconclusive
COCCC(=O)N1CCC(Oc2ccc(C(=O)N3CCCCC3CCO)cc2)CC1 (configuration not stated)	Pf growth 96h 4.7µM, MARV entry inh inconclusive
COc1cccc(-c2cc(C(=O)NCC3CCCO3)on2)c1 (configuration not stated)	Shiga inhibitor 48, Pf growth 96h inconclusive, Cycloheximide cs 36 (no result: Lassa entry inh, MARV entry inh)
O=C(NCC1CCCO1)C1C2C=CC3(CN(Cc4cccs4)C(=O)C13)O2 (configuration not stated)	Pf growth 96h 4.7µM
O=C(CCCc1ccccc1)Nc1cccnc1	Shiga inhibitor 66, MARV entry inh inconclusive, Cycloheximide cs 19 (no result: Pf growth 48h)
COc1ccccc1NC(=O)c1ccc2[nH]c(C)c(C)c2c1	Shiga inhibitor 128, Cycloheximide cs 40 (no result: Lassa entry inh, MARV entry inh)
N#CC12CCCCC1CC1CCCCC1(C#N)N2Cc1ccccn1 (configuration not stated)	Pf growth 96h 9.3µM, Pf growth 48h inconclusive
COc1ccc(CNC(=O)CS(=O)Cc2nc(-c3ccc(C)cc3)oc2C)cc1 (configuration not stated)	Pf growth 96h 7.4µM (no result: Lassa entry inh, MARV entry inh, Pf growth 48h)
CCOC(=O)c1c(C)nc(C)c(C(=O)OCC)c1-c1ccccc1	none
Cc1nn(C)c(C(=O)NC(=S)Nc2ccccc2O)c1Cl	Pf growth 96h inconclusive, Pf growth 48h inconclusive, Cycloheximide cs 10
Nc1c(C(=O)OCC2CCCO2)c2nc3ccccc3nc2n1Cc1cccs1 (configuration not stated)	Lassa entry inh inconclusive, Pf growth 96h 3.7µM, MARV entry inh inconclusive, Pf growth 48h inconclusive
CCN1CC=C(c2c[nH]c3ccccc23)CC1	MARV entry inh inconclusive, Pf growth 48h 1.04µM
NC(=S)N/N=C/c1ccc(C(F)(F)F)cc1	Lassa entry inh inconclusive
Cn1c(=O)c2c(ncn2CC(=O)OCC(=O)NCCc2ccccc2)n(C)c1=O	none (no result: Shiga inhibitor, Cycloheximide cs)
COc1ccc2nc(NC(=O)Nc3ccccc3)sc2c1	Shiga inhibitor 92, Lassa entry inh inconclusive, Pf growth 96h inconclusive, MARV entry inh inconclusive, Cycloheximide cs 56
Cc1ccc(NC(=O)CNC(=O)c2ccccc2F)cc1Cl	Lassa entry inh inconclusive
Cc1c(C(=O)/C=C/c2cccs2)oc2ccc(F)cc12	Shiga inhibitor 72.6, Cycloheximide cs 36.0 (no result: Pf growth 48h)

Screening results: PubChem, National Center for Advancing Translational Sciences (NCATS)
